Compound activity (PubChem BioAssay)
CBX7 AlphaScr: blocks human CBX7 binding to H3K27me3 peptide. hit rate 1.1% among 66,000. AlphaScreen His6-CBX7 / biotin-H3K27me3 peptide binding; active compounds read low. O95931. normalised signal (fraction of DMSO) (test concentration not listed); in the data active means normalised signal below about 0.5
Target sequence (O95931 whole entry, looked up): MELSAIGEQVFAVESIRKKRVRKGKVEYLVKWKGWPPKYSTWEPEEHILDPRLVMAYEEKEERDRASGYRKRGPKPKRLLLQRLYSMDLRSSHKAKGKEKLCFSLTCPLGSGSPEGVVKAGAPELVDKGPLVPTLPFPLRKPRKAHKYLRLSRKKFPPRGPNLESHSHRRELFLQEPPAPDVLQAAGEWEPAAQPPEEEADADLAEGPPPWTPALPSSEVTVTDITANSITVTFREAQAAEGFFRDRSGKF
Large screens that a line does not name were inactive. The sample as a whole holds a higher share of hits than the screen did.

COc1ccc(-c2cc3cc(OC)c(OC)cc3c(Cc3ccccc3)n2)cc1	none
COc1cccc(C2CC(C(F)(F)F)n3ncc(C(=O)NCCc4ccccc4)c3N2)c1 (stereo unspecified)	none
COC(=O)c1c[nH]n2c(NC3CCCCCC3)c(-c3ccc(C)cc3)nc12	CBX7 AlphaScr 0.43
CC1CCCN(S(=O)(=O)c2ccc(C(=O)Nc3nnc(C4CC4)o3)cc2)C1 (stereo unspecified)	none
COc1cc(/C=C/c2cc(C(F)(F)F)[nH]c(=O)n2)ccc1OCc1ccccc1F	none
O=C(Nc1nnc(-c2ccccc2Cl)o1)c1ccc(S(=O)(=O)N2CCOCC2)cc1	CBX7 AlphaScr 0.052
c1ccc2c(-c3nc(C4CCCCC4)no3)cc(-c3ccncc3)nc2c1	CBX7 AlphaScr 0.49
Cc1c(Cl)cccc1Nc1nc(-c2cccnc2)cs1	none
O=C(Nc1nnc(-c2ccc(Cl)s2)o1)c1ccc(S(=O)(=O)N2CCCC2)cc1	CBX7 AlphaScr 0.0464
O=C(NC1CCCCCCC1)N1CCc2[nH]c3ccc(F)cc3c2C1	none
Cc1ccc(NC2c3ccccc3C(=O)N2Cc2ccccc2Cl)cc1 (stereo unspecified)	none
Cc1ccc(OC(=O)c2sc3ncn(Cc4ccccc4F)c(=O)c3c2C)cc1	none
O=C(NCCCn1ccnc1)c1ccc(C#Cc2ccccc2)cc1	CBX7 AlphaScr 0.11
CC(NC(=O)C(=O)NCc1ccc(F)cc1)C(c1cccs1)N1CCN(c2ccccc2)CC1 (stereo unspecified)	none
Brc1ccc2nc(-c3ccccn3)c(Nc3ccccc3)n2c1	none
CCN(CC)CCNC(=O)c1cc(-c2cccnc2)nc2ccccc12	none
COc1ccc(NCC(O)Cn2c(C)c(C)c3ccccc32)cc1 (stereo unspecified)	none
CCC1=Nc2cc(C(=O)NCc3ccccn3)ccc2Sc2ccc(Br)cc21	none
Cc1ccccc1OCc1nc(C#N)c(NCCCn2ccnc2)o1	none
O=C1c2cccnc2C(Nc2ccc(Cl)cc2)N1Cc1ccc(F)cc1 (stereo unspecified)	CBX7 AlphaScr 0.37
Cc1cc(C)c(CC2(O)CC(C)N(C)CC2C)cc1C (stereo unspecified)	none
Cc1c(C(=O)NCCC(C)C)oc2ccc(S(=O)(=O)N3CCC4(CC3)OCCO4)cc12	none
Cc1c(C(=O)Nc2ccc(F)cc2F)sc2ncn(CC(=O)N3CCC(C)CC3)c(=O)c12	none
CCc1nnc(NC(=O)c2ccc(S(=O)(=O)N3CCCC(C)C3)cc2)o1 (stereo unspecified)	none
Cc1ccc(Nc2c(-c3ccccn3)nc3ccc(Br)cn23)cc1	none
COc1ccc(-n2nc3c(c2NC(=O)c2ccc(C)cc2)CS(=O)(=O)C3)cc1	none
O=C(NC(c1ccccc1)c1ccccc1)C1CCCN(S(=O)(=O)c2cccc3cccnc23)C1 (stereo unspecified)	none
CCOc1ccc(-c2nc(CSCC(=O)NC(C)c3ccccc3)c(C)o2)cc1 (stereo unspecified)	none
Cc1cc(N2CCOCC2)nc2ccc(NC(=O)c3ccccc3Cl)cc12	none
Cc1cc2ccccc2c(=O)n1CC(=O)NCC(=O)N1CCC(C)CC1	none
COc1cccc(C(=O)Nc2c(C(=O)Nc3cccc(F)c3)oc3ccccc23)c1OC	none
Cc1nc2c(C(=O)NC3CCCC3)c[nH]n2c(=O)c1Cc1ccc(Cl)cc1	none
O=C(Cc1ccccc1)Nc1c2c(nc3ccccc13)CCC2	none
COc1ccc(NC(=O)C2(S(=O)(=O)c3ccc(Cl)cc3)CC2)cc1Cl	none
CC(=O)Nc1ccc(Nc2nc(-c3ccccn3)cs2)cc1	CBX7 AlphaScr 0.061
CCOC(=O)c1cnc2ccc(OCC)cc2c1Nc1ccc(OCC)cc1	none
CCCCC(C(=O)Nc1ccccc1OC)N1C(=O)c2ccccc2C1=O (stereo unspecified)	none
CCn1c(C(=O)Nc2ccc(Cc3ccncc3)cc2)cc2sc(Cl)cc21	none
CC1CCN(S(=O)(=O)c2ccc(C(=O)Nc3nnc(-c4cccs4)o3)cc2)CC1	none
Cc1ccc(S(=O)(=O)NCCc2cc3c(C)ccc(C)c3[nH]c2=O)cc1	none
COCCN(CCOC)S(=O)(=O)c1ccc(C(=O)Nc2nnc(-c3ccc(F)cc3)o2)cc1	CBX7 AlphaScr 0.0251
COC(=O)c1cc2ccsc2n1CC(=O)NCCC1=CCCCC1	none
CCN(CC)CCNC(=O)CC1Oc2ccc(C)cc2NC1=O (stereo unspecified)	none
CCOCCCNC(=O)C1CCN(Cc2nc(-c3cccc(Cl)c3)oc2C)CC1	none
O=C(CCCN1C(=O)c2cccnc2C1=O)NC(c1ccccc1)c1ccccc1	none
O=C(NCCCn1ccnc1)C(O)(c1ccccc1)c1ccccc1	none
COC(=O)c1ccc(NC(=O)CN2C(=O)CC(c3ccccc3)Sc3ccccc32)cc1 (stereo unspecified)	none
CCc1ccccc1NS(=O)(=O)c1ccc2[nH]cc(C(=O)NCc3cccs3)c(=O)c2c1	none
Cc1cccc2nc(-c3ccccn3)c(Nc3ccccc3)n12	CBX7 AlphaScr 0.00532
O=C(Nc1ccc2snnc2c1)NC1CCCCCC1	none
O=C(O)c1ccc(-c2nc(-c3cccc(Cl)c3)c(-c3ccccc3)[nH]2)cc1	none
Cc1ccc2c(c1)C(c1ccc(F)cc1)N(C(=O)c1ccccc1F)CC(=O)N2 (stereo unspecified)	none
COc1cccc(CNS(=O)(=O)c2ccc3[nH]cc(C(=O)O)c(=O)c3c2)c1	none
CC(NC(=O)Cn1ncc2ccsc2c1=O)c1ccccc1 (stereo unspecified)	none
